From PubChem
AmpC detergent = AmpC beta-lactamase inhibition with detergent present. AmpC hydrolysis of nitrocefin, absorbance 480 nm, 0.01% Triton. Potency, µM (top dose mostly 114 µM), inactives show top-dose activity change, negative = inhibition, usual class: inhibitors. P00811. 370,000 compounds, 0.041% hits;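 note: 0% = no-compound wells and -100% = no-enzyme wells; nearly all actives have a fitted effect of over 25% in size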
Target sequence (P00811 whole entry, looked up): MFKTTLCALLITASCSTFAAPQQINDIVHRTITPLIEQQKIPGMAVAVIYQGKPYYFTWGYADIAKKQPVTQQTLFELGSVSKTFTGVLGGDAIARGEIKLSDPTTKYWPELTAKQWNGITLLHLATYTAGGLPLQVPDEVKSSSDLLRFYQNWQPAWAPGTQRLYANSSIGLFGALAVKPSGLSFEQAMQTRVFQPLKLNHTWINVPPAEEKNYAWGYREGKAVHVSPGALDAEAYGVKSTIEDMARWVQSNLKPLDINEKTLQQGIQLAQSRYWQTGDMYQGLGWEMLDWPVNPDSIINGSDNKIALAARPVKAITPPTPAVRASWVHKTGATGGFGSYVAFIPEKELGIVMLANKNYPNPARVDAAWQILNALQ
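20 mM phosphate pH 7.0 + 0.01% (detergent screen) or 0.0001% Triton X-100; 5.3 nM AmpC reagent; cpd preinc 15 min RT; nitrocefin (800 uM stock) to start; A480 q20 s × 4 min; Activity was normalised to no-enzyme and no-compound control wells.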
AmpC inh no detg = AmpC beta-lactamase inhibition without detergent; P00811; AmpC nitrocefin hydrolysis, absorbance 480 nm, 0.0001% Triton; Potency, µM (top dose mostly 57.1 µM), for the others: top-dose activity change, negative = inhibition, most hits filed as inhibitors; 330,000 compounds, 0.52% hits; AID 485341;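 note: plate controls were no compound for no effect and no enzyme for full effect; nearly all actives have a fitted effect of over 20% in size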
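AmpC (5.3 nM in the dispensed reagent) in 20 mM phosphate pH 7.0 with 0.01% (detergent screen) or 0.0001% Triton X-100 was preincubated with compounds for 15 min at room temperature. Nitrocefin was then added from an 800 uM solution, and hydrolysis was followed at 480 nm.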
Sm TGR block = inhibitors of Schistosoma mansoni thioredoxin glutathione reductase | Potency, µM (highest dose often 114 µM), for inactives: at the top dose activity change, negative = inhibition, most hits filed as inhibitors | Q962Y6 | purified TGR, DTNB reduction, TNB absorbance 405 nm | 360,000 compounds, 3% hits; note: nearly all actives have a fitted effect of over 60% in size
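First, TGR (20 nM dispensed) and NADPH were mixed with compound. Second, a 15 min room-temperature incubation followed. Third, further NADPH and then DTNB were added to start the reaction. Finally, TNB absorbance was monitored kinetically.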
Giardia FBPA inh = inhibitors of Giardia lamblia fructose-1,6-bisphosphate aldolase; purified Giardia FBPA; Potency, µM (titrated, usually from 59.6 µM), inactives show at the highest dose activity, negative = inhibition, most hits filed as inhibitors; 290,000 compounds, 0.71% hits; note: nearly all actives have a fitted effect of over 55% in size
Target sequence (A8B2U2 whole entry, looked up): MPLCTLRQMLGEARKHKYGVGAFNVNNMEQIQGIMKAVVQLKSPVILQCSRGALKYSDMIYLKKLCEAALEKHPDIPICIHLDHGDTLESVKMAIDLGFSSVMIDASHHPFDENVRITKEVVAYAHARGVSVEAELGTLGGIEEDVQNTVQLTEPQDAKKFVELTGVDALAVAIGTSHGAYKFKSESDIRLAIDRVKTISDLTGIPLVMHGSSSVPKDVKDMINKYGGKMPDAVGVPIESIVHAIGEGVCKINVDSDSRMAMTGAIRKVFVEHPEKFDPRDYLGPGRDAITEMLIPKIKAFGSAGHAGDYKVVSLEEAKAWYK
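40 nM FBPA preincubated 10 min at RT with compound (up to 57.5 uM final), then substrate plus GAPDH/TPI/NAD/arsenate coupling and diaphorase/resazurin added. Fluorescence read after 20 min at RT, 525/598 nm.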
* = called active by the depositor; ? = inconclusive; nt = no result given; ! = not confirmed by another sample; [ ] = another dose, or the depositor's remark. Only some compounds are listed: those with a hit (about 3.6% of all), similar ones and a draw of the others. Calls come from the whole dose curve; as a rule, active = well fitted curve in the direction sought with a large enough effect; inconclusive = small, poorly fitted or top-dose-only effect, or another doubt; inactive = no such curve, though single readings can be large; an effect the other way counts as inactive or inconclusive. Unless noted, % is set by controls: 0 for no effect and ±100 for the full control effect; potency is the fitted concentration of half-maximal effect.

SMILES | AmpC detergent | AmpC inh no detg | Sm TGR block | Giardia FBPA inh
CC(C)CN(C(=O)c1ccc(N2CCCC2=O)cc1)c1c(N)n(Cc2ccccc2)c(=O)[nH]c1=O | -10.1% | -6.2% | 39.8µM* | nt
COc1ccccc1N(O)C1CC(=O)N(c2ccc(Br)cc2)C1=O (stereo not given) | ? | ? | 2.82µM* | -19.1%
CCC(c1nnnn1Cc1ccco1)N(Cc1ccccc1OC)Cc1cc2cc(C)ccc2[nH]c1=O (stereo not given) | -15.6% | -45.6% | -20.7% | -7.9%
Cc1ccccc1S(=O)(=O)NC1OC(=O)C(Oc2ccccc2)=C1Br (stereo not given) | 6.8% | -13.9% | 8.91µM* | -6.6%
O=C(N/N=C/c1c(O)n(-c2cccc3ccccc23)c(=O)[nH]c1=O)c1ccncc1 | 2.6% | -34.6% | 14.1µM* | 20.5%
O=C(O)/C=C/C(=O)Nc1ccccc1SC(F)(F)C(F)(F)C(F)(F)F | -2.4% | -21.9% | 44.7µM* | 15.7%
O=C(CCl)N1c2ccccc2CCc2ccccc21 | 2.2% | -0.8% | 11.2µM* | -7.7%
Cc1ccc2c(c1)c(=O)c(C(=O)c1ccccc1)cn2Cc1ccccc1F | -10.0% | nt | -11.2% | nt
O=C(Nc1cccc(Cl)c1)c1nc[nH]c1C(=O)N1CCN(c2ccccc2)CC1 | -0.3% | -20.7% | -31.0% | nt
CCOC(=O)c1c(C)[nH]c(C)c1C(=O)COC(=O)c1cccs1 | nt | -4.4% | nt | nt
Cn1cncc1C#Cc1ccc2cc(CCO)oc(=O)c2c1 | 3.6% | -11.2% | 11.2µM* | nt
Cc1cccc(N2CCN(C(=O)c3ccc(CS(=O)Cc4cccc(Cl)c4)o3)CC2)c1C (stereo not given) | -11.2% | 142.9% | 39.8µM* | 8.2%
CC(COc1ccccc1)N(CCCl)Cc1ccccc1 (stereo not given) | -1.8% | -15.3% | 25.1µM* | 5.7%
O=C(NCCc1ccccc1)C(c1cccs1)N(C(=O)CCl)c1ccc(Cl)cc1 (stereo not given) | -5.2% | 1.0% | 1.12µM* | -0.8%
O=C(c1ccc(CS(=O)(=O)c2ccc(Br)cc2)o1)N1CCC2(CC1)OCCO2 | -5.8% | -15.1% | 35.5µM* | -2.4%
O=C(/C=C/c1ccco1)NCC1COc2ccccc2O1 (stereo not given) | 0.5% | 1.7% | 0.891µM* | 15.1%
COc1ccc2c(c1OC)C(=O)OC2Nc1nc(-c2cc3cc(Br)ccc3oc2=O)cs1 (stereo not given) | -10.6% | 31.6µM* | -25.8% | 2.2%
Cn1cnc(S(=O)(=O)NCc2ccc(Br)cc2)c1 | -1.6% | -11.6% | 6.2% | 0.6%
COc1ccc(C(C)=O)cc1COC(=O)c1ccc(S(=O)(=O)N(C)C)cc1 | -5.7% | 62.1% | 2.51µM* | 1.3%
CCN1C(=O)[C@H]2[C@@H](c3ccc(-c4ccc(F)cc4)cc3)N[C@@](CC(C)C)(C(=O)OC)[C@H]2C1=O | -3.9% | 93.7% | -13.3% | nt
CCOc1ccccc1CNc1ccc(O)cc1 | -3.6% | -57.9% | nt | 11.2µM*
Cc1ccc(C(=O)c2ccc(C)cc2)cc1 | -4.7% | -14.7% | 4.1% | 1.0%
CCCCN(C)CCNC(=O)c1c2c(nc3ccccc13)C(=O)N(C1CCCCC1)C2 | -4.5% | nt | 0.5% | nt
O=C(OCCCc1cc2ccccc2c(=O)o1)c1ccccc1C(F)(F)F | -4.5% | -8.6% | 11.2µM* | nt
C(=N\Nc1nc2ccccc2[nH]1)/c1ccccn1 | ? | -18.5% | 11.6% | ?
SMILES | AmpC detergent | AmpC inh no detg | Sm TGR block | Giardia FBPA inh
Cc1ccccc1N(Cc1cc(=O)[nH]c2ccccc12)C(=O)CCl | 1.5% | -13.3% | 14.1µM* | -9.6%
COc1ccc(C(=O)NCC(c2ccco2)N(C)C)cc1S(=O)(=O)NCc1ccc(Cl)cc1 (stereo not given) | 5.7% | -11.0% | ? | nt
NC(=O)c1ccsc1N | 0.4% | -11.8% | 6.31µM* | ?
O=C(c1ccco1)N1CCN(Cc2cc(=O)c(OCc3ccc(F)cc3)co2)CC1 | -13.5% | -10.4% | -17.7% | nt
c1ccc(-c2cc(-c3nn4c(-c5ccco5)nnc4s3)c3ccccc3n2)cc1 | ? | -47.3% | 20µM* | 6.1%
COc1ccc(S(=O)(=O)N[C@@H](CSCc2ccccc2)C(=O)O)cc1 | -7.5% | -9.4% | 39.8µM* | nt
CC(C)(C)OC(=O)N1C=CCC1CN1C(=O)COCC1=O (stereo not given) | nt | nt | nt | 4.6%
COCC(=O)Nc1ccccc1-c1ccccc1 | ? | -26.9% | 6.4% | 2.9%
Cc1ccc(CNS(=O)(=O)c2ccc(CN3C(=O)c4cccnc4C3=O)cc2)o1 | 1.4% | -10.1% | 20µM* | nt
Cc1nnc(NC(=O)CSc2nc3[nH]ncc3c(=O)[nH]2)s1 | 2.5% | -10.9% | 44.7µM* | -4.7%
Cc1ccc(/C=C/C(=O)OCC(=O)NCCN2C(=O)CSC2=O)cc1 | 5.2% | -1.3% | -0.4% | 2.2%
CCc1ccc(N(CC(=O)NC2CC2)S(=O)(=O)c2ccc(C)cc2)cc1 | 3.5% | 47.6% | 39.8µM* | nt
O=C(Nc1nccs1)C(Cl)(Cl)Cl | 4.8% | -18.9% | -4.7% | 0.8%
CCO[C@H]1OC(C(=O)NC2CC2)=C[C@@H](C2CCCCC2)[C@@H]1CCCO | 2.7% | 89.5% | 15.1% | 8.1%
O=C1CCCC(=O)C1C1c2ccccc2CCN1C(=O)CCl (stereo not given) | -6.9% | -14.9% | 44.7µM* | -6.2%
CCOC(=O)C1CCN(Cc2ccc(OC)c(C)c2OC)CC1 | ? | -1.8% | -6.8% | -28.0%
Cc1ccc2cc(CCl)c(Cl)nc2c1 | -3.2% | -35.9% | 25.1µM* | -9.6%
CC(=O)c1cccc(NC(=O)N2CCCC2C(=O)Nc2ccc3c(c2)OCO3)c1 (stereo not given) | -2.0% | -18.9% | nt | -2.8%
CC(=O)NCCCC(=O)NNC1CC(=O)N(c2cccc(Cl)c2)C1=O (stereo not given) | 5.7% | -27.1% | 11.2µM* | 4.2%
C/C(=N\NC(=O)c1ccc(O)cc1)c1ccc(N2CCOCC2)cc1 | 4.0% | -4.8% | 6.5% | 1.0%
COc1ccc(C(C)=O)cc1CSc1nc2cc(C(=O)O)ccc2c(=O)n1Cc1ccccc1 | -11.8% | -46.6% | 22.4µM* | 27.6%
CCC1(C)Cc2c(sc(NC(=S)NC(=O)c3ccccc3)c2C#N)CO1 (stereo not given) | -14.4% | -14.1% | ? | -3.3%
Cc1ccnc(NC(c2ccsc2)c2ccc3ccc(C)nc3c2O)c1 (stereo not given) | -5.4% | -51.4% | nt | -4.8%
O=C(Nc1ccc(C(F)(F)F)cc1)N1CCC(N2CCCCC2)CC1 | -3.2% | nt | 7.8% | nt
NNc1nc(C(F)(F)F)nc2ccccc12 | -0.6% | -13.5% | 6.0% | ?
Cc1noc(C)c1S(=O)(=O)N1CCc2nc(-c3ccccc3)c3c(c2C1)CO[C@@H](C)C3 | nt | nt | nt | 5.2%[12.9 µM]
O=C(Nc1nc(-c2ccco2)c(-c2ccco2)s1)C1CC(=O)N(c2ccc3c(c2)OCCO3)C1 (stereo not given) | 0.2% | -43.0% | 11.2µM* | ?
c1ccc(CN2CCCC3(CCNCC3)C2)cc1 | nt | nt | nt | 1.3%
